Measurements from PubChem BioAssay AID1159580 (chemical genetic matrix, 2015).
Among all 5,500 compounds or so, about 2,000 (36%) were called active. Another 18% or so got no clear call; they are omitted. Cut-off read from the data, not from the text of the source: active = normalized growth mostly below about 0.91 (no sharp cut-off); inconclusive = no clear call, values can overlap the other calls; inactive = mostly above about 0.92. The list shows a part of the results.

Experiment: chemical genetic growth profiling, strain panel (AID 1159580);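 note: tested at 20 µM; growth read once vehicle control cultures reached saturation at 30 °C; 1 = growth at the plate median or of vehicle wells; lower values mean less growth of the strain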
Settings: S. cerevisiae deletion strains, growth OD

Measured: normalized growth

CC(C)Oc1cccnc1N(C)C1CCN(Cc2ccccc2)CC1
inactive: locus YAL013W, strain DEP1, hits give low values 1.02 | locus YAL040C, strain CLN3, hits give low values 0.983 | locus YCL061C, strain MRC1 (second series), hits give low values 1 | locus YDR363W, strain ESC2, hits give low values 1 | locus YER002W, strain NOP16, hits give low values 0.967 | locus YJR075W, strain HOC1, hits give low values 1.01 | locus YMR307W, strain GAS1, hits give low values 1.03 | locus YNL128W, strain TEP1, hits give low values 1.01 | locus YNL175C, strain NOP13, hits give low values 0.991 | locus YNL197C, strain WHI3, hits give low values 0.991 | locus YNL224C, strain SQS1, hits give low values 1 | locus YNL322C, strain KRE1, hits give low values 1.01 | locus YOR083W, strain WHI5 (second series), hits give low values 0.976 | locus YPL055C, strain LGE1, hits give low values 1 | locus YPL241C, strain CIN2, hits give low values 1.01
